Source: PubChem BioAssay (Tox21)
Inconclusive results are not listed. The source made the active and inactive calls. Unless noted, calls come from the whole dose curve; as a rule, active = well fitted curve in the direction sought with a large enough effect in the repeat runs; inconclusive = weak or mixed curves; inactive = no such curve, though single readings can be large; an effect the other way counts as inactive or inconclusive.

Tests used:
[1] = qHTS assay to identify aromatase inhibitors - cell viability counter screen (AID 743084);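 note: cells stimulated with testosterone during compound exposure; nearly all actives have a fitted effect of over 55% in size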
[2] = target: Aryl hydrocarbon receptor (Homo sapiens) (UniProt P35869); assay: qHTS assay to identify small molecule that activate the aryl hydrocarbon receptor (AhR) signaling pathway (AID 743085);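 note: HG2L7.5c1 human HepG2 liver cells with stably integrated DRE-driven firefly reporter; series mostly up to about 70 µM; nearly all actives have a fitted effect of over 15% in size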
Aryl hydrocarbon receptor (Homo sapiens), sequence (P35869 whole entry, looked up): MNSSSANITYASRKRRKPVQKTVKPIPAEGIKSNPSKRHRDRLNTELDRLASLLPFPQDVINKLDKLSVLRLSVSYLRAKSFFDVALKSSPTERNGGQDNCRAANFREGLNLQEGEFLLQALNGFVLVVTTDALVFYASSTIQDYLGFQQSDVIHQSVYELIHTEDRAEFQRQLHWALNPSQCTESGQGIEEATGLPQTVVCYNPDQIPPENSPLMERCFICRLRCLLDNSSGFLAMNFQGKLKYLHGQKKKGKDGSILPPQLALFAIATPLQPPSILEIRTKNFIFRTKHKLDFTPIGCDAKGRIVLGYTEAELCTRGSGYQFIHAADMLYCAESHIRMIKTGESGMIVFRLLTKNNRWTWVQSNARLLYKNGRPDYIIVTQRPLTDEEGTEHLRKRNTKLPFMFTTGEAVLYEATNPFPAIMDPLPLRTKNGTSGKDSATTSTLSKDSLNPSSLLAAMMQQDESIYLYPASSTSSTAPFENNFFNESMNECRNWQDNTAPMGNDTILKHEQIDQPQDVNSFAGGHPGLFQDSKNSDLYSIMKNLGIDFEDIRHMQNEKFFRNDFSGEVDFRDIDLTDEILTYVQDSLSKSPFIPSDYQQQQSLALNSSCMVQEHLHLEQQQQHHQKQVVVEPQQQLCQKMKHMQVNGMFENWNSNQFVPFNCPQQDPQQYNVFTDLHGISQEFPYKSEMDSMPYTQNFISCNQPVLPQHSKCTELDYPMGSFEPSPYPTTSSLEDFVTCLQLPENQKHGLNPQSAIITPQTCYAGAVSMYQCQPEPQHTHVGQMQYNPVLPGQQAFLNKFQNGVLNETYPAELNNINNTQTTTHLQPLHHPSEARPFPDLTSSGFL
Procedure, shortened: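 24 h compound exposure, 37C, HepG2-derived HG2L7.5c1 cells with DRE-responsive luciferase. Readouts: fluorescence viability, then luminescence at room temperature after 30 min.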

[3] = qHTS assay to identify small molecule that activate the aryl hydrocarbon receptor (AhR) signaling pathway - cell viability counter screen (AID 743086);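 note: HepG2 liver cells carrying the AhR DRE luciferase reporter; series mostly up to about 70 µM; nearly all actives have a fitted effect of over 45% in size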
Procedure, shortened: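 Cytotoxicity counter screen: CellTiter-Fluor signal (30 min, 37 C) in 4000 HepG2 cells/well carrying the DRE-luciferase reporter, following 24 h compound exposure at 37 C.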

[4] = target: Peroxisome proliferator-activated receptor gamma (Homo sapiens) (UniProt P37231); assay: qHTS assay to identify small molecule agonists of the peroxisome proliferator-activated receptor gamma (PPARg) signaling pathway (AID 743094; active = well fitted activation curve with a large enough effect in the signal ratio in the repeat runs, not every such curve was filed as active; the % refers to the signal ratio)
Peroxisome proliferator-activated receptor gamma (Homo sapiens), sequence (P37231 whole entry, looked up): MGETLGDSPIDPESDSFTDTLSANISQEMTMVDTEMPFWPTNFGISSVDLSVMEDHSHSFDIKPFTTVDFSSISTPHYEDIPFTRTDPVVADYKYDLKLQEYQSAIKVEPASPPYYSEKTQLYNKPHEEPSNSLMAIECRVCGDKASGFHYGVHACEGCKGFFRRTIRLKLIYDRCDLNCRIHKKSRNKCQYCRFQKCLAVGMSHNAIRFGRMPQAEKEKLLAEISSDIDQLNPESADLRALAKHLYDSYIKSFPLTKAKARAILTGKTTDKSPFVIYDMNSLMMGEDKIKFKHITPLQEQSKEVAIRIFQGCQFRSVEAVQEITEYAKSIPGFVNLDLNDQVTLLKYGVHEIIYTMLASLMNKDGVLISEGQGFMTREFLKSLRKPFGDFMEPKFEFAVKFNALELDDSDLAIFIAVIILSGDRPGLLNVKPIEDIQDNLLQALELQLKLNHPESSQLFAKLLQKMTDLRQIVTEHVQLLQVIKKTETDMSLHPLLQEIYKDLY
Procedure, shortened: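 GeneBLAzer PPARg UAS-bla HEK293H cells were plated, rested 5 h, then exposed to compounds for 17 h at 37C. Beta-lactamase activity was read by LiveBLAzer B/G FRET substrate fluorescence after 1 h at room temperature.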

[5] = target: Peroxisome proliferator-activated receptor gamma (Homo sapiens) (UniProt P37231); assay: qHTS assay to identify small molecule antagonists of the peroxisome proliferator-activated receptor gamma (PPARg) signaling pathway (AID 743191; calls by dose curve; note: series mostly up to about 63 µM; nearly all actives have a fitted effect of over 30% in size)
Procedure, shortened: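 Beta-lactamase reporter under UAS control in HEK293H PPARg-bla cells; compound treatment 17 h at 37C. Read-out: fluorescence intensity after 1 h room-temperature incubation with LiveBLAzer B/G FRET substrate.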

[6] = qHTS assay to identify small molecule antagonists of the peroxisome proliferator-activated receptor gamma (PPARg) signaling pathway - cell viability counter screen (AID 743194); settings: Potency: co-treated with 50 nM rosiglitazone unless noted; note: nearly all actives have a fitted effect of over 55% in size
Procedure, shortened: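 Viability was measured as CellTiter-Glo luminescence in GeneBLAzer PPARg UAS-bla HEK293H cells. These cells had been exposed 17 h at 37 C to compounds together with rosiglitazone at 50 nM final, with the beta-lactamase readout taken in the same wells.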

[7] = qHTS assay for small molecule agonists of the antioxidant response element (ARE) signaling pathway (AID 743202; active = well fitted activation curve with a large enough effect in the signal ratio in the repeat runs, not every such curve was filed as active; the % refers to the signal ratio)
Procedure, shortened: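 An ARE-responsive beta-lactamase gene stably integrated in HepG2 cells serves as reporter. After 5 h plating and 16 h compound incubation at 37 C, fluorescence of the B/G FRET substrate was measured.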

[8] = qHTS assay for small molecule agonists of the antioxidant response element (ARE) signaling pathway - cell viability counter screen (AID 743203; calls by dose curve; note: nearly all actives have a fitted effect of over 55% in size)
Procedure, shortened: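 ARE-bla HepG2 cells were plated, rested 5 h at 37C/5% CO2, then exposed to compounds in DMSO for 16 h. Viability was read as CellTiter-Glo luminescence after 30 min at room temperature, in the same wells as the ARE screen.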

[9] = qHTS assay for small molecule activators of the heat shock response signaling pathway - cell viability counter screen (AID 743209); note: nearly all actives have a fitted effect of over 50% in size
Procedure, shortened: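 HSE-bla HeLa cells plated overnight, then exposed to Tox21 compounds (23 nL in DMSO) for 5 h at 37 C. After the bla reporter read, CellTiter-Glo was added in the same wells and luminescence read after 30 min at room temperature.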

[10] = qHTS assay for small molecule activators of the heat shock response signaling pathway (AID 743210; active = well fitted activation curve with a large enough effect in the signal ratio in the repeat runs, with a control signal flat, not every such curve was filed as active; the % refers to the signal ratio;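 note: HeLa cells with beta-lactamase reporter driven by heat shock elements; series mostly up to about 63 µM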)
Procedure, shortened: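 In HSE-bla HeLa cells, 5 h compound incubation (37 C) precedes addition of LiveBLAzer B/G substrate; after 2.5 h at room temperature, fluorescence intensity indicates reporter induction.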

[11] = qHTS assay to identify small molecule agonists of the peroxisome proliferator-activated receptor delta (PPARd) signaling pathway - cell viability counter screen (AID 743211); note: nearly all actives have a fitted effect of over 55% in size
Procedure, shortened: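 Luminescent ATP viability assay (CellTiter-Glo, 30 min RT) in UAS-bla HEK293H cells carrying the PPAR delta reporter construct, 3000 cells/well, after a 17 h compound treatment at 37 C.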

[12] = target: Peroxisome proliferator-activated receptor delta (Homo sapiens) (UniProt Q03181); assay: qHTS assay to identify small molecule agonists of the peroxisome proliferator-activated receptor delta (PPARd) signaling pathway (AID 743212; calls by dose curve)
Peroxisome proliferator-activated receptor delta (Homo sapiens), sequence (Q03181 whole entry, looked up): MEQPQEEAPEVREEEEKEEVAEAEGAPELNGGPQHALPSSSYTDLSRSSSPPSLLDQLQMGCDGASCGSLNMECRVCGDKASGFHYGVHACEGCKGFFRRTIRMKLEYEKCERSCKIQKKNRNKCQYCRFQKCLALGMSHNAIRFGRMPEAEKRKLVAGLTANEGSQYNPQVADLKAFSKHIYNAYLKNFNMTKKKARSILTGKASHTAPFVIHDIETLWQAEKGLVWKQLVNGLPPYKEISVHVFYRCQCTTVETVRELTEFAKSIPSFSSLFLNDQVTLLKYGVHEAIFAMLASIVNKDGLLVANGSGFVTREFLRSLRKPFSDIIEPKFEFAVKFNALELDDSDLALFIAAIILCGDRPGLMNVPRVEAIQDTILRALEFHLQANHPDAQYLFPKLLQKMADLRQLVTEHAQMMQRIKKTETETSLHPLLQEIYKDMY
Procedure, shortened: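 HEK293H UAS-bla reporter cells, human PPARd system; compounds delivered in DMSO after 5 h plating, then at 37 C. Beta-lactamase FRET read, 2 h RT substrate step.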

[13] = qHTS assay to identify small molecule antagonists of the peroxisome proliferator-activated receptor delta (PPARd) signaling pathway - cell viability counter screen (AID 743213); note: nearly all actives have a fitted effect of over 50% in size
Procedure, shortened: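 Cytotoxicity counter screen: CellTiter-Glo luminescence read 30 min after addition, in the same wells as the reporter assay. There, PPARd UAS-bla HEK293H cells (3000/well) were treated 17 h at 37 C with compound and 300 nM L165041.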

[14] = target: Peroxisome proliferator-activated receptor delta (Homo sapiens) (UniProt Q03181); assay: qHTS assay to identify small molecule antagonists of the peroxisome proliferator-activated receptor delta (PPARd) signaling pathway (AID 743215; active = well fitted inhibition curve with a large enough effect in the signal ratio in the repeat runs, not every such curve was filed as active; the % refers to the signal ratio;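 note: cells stimulated with agonist L165041 at 300 nM final during compound exposure; series mostly up to about 62 µM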)
Procedure, shortened: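 PPARd-bla HEK293H cells (UAS-bla reporter) preincubated 5 h, then given compound plus 300 nM final L165041 agonist for 17 h at 37 C. Beta-lactamase activity read by LiveBLAzer B/G FRET substrate fluorescence after 2 h at room temperature.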

[15] = qHTS assay to identify small molecule agonists of the farnesoid-X-receptor (FXR) signaling pathway - cell viability counter screen (AID 743218); note: nearly all actives have a fitted effect of over 45% in size
Procedure, shortened: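 FXR-UAS-bla HEK 293T cells exposed to compounds for 16 h at 37C. Cytotoxicity read in the same wells by CellTiter-Glo luminescence after 30 min at room temperature, following the beta-lactamase FRET read.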

[16] = qHTS assay to identify small molecule antagonists of the farnesoid-X-receptor (FXR) signaling pathway - cell viability counter screen (AID 743221; active = well fitted cell-killing curve with a large enough effect in the repeat runs, not every such curve was filed as active; note: nearly all actives have a fitted effect of over 50% in size)
Procedure, shortened: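 In GeneBLAzer FXR-UAS-bla HEK 293T cells stimulated with 50 uM chenodeoxycholic acid (final), compounds acted for 16 h at 37 C. Viability was assessed afterwards by CellTiter-Glo luminescence.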

[17] = target: Vitamin D3 receptor (Homo sapiens) (UniProt P11473); assay: qHTS assay to identify small molecule agonists of the vitamin D receptor (VDR) signaling pathway (AID 743222; calls by dose curve)
Vitamin D3 receptor (Homo sapiens), sequence (P11473 whole entry, looked up): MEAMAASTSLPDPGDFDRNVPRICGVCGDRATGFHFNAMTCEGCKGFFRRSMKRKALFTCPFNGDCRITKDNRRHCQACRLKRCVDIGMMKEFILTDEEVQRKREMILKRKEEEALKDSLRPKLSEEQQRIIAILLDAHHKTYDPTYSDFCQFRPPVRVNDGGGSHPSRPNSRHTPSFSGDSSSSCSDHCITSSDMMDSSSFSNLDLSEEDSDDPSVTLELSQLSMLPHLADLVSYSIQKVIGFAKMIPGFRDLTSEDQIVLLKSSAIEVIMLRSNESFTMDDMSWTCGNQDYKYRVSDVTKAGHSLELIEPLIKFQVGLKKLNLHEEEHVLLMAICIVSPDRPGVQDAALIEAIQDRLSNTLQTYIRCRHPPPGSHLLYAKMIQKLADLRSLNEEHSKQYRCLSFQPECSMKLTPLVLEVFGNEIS
Procedure, shortened: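 VDR-bla cells plated 4 h at 37 C, then exposed to compounds for 16 h at 37 C. Beta-lactamase reporter activity measured by fluorescence after 2 h room-temperature loading with LiveBLAzer B/G FRET substrate.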

[18] = target: Vitamin D3 receptor (Homo sapiens) (UniProt P11473); assay: qHTS assay to identify small molecule antagonists of the vitamin D receptor (VDR) signaling pathway (AID 743223; active = well fitted inhibition curve with a large enough effect in the signal ratio in the repeat runs, not every such curve was filed as active; the % refers to the signal ratio)
Procedure, shortened: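 Agonist 1alpha,25-dihydroxyvitamin D3 (3 nM in well) was added with each compound to VDR-bla cells preincubated 4 h. Cells stood 16 h at 37C, then FRET substrate 2 h at room temperature; fluorescence intensity recorded.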

[19] = target: Bile acid receptor (Homo sapiens) (UniProt Q96RI1); assay: qHTS assay to identify small molecule antagonists of the farnesoid-X-receptor (FXR) signaling pathway (AID 743217; active = well fitted inhibition curve with a large enough effect in the signal ratio in the repeat runs, not every such curve was filed as active; the % refers to the signal ratio)
Bile acid receptor (Homo sapiens), sequence (Q96RI1 whole entry, looked up): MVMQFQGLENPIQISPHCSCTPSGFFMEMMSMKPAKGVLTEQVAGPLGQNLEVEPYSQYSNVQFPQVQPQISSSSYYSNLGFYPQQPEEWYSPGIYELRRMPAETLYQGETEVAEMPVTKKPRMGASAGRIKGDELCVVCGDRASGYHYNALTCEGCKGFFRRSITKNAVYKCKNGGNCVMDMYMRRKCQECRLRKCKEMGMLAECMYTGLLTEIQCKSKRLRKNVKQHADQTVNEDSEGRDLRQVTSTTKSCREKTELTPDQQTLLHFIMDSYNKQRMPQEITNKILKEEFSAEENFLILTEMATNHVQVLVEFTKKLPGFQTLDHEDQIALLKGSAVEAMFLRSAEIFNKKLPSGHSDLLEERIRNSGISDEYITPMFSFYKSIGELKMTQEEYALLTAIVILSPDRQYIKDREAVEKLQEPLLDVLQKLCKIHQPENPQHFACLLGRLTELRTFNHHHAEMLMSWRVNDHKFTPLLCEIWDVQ
Procedure, shortened: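 FXR-UAS-bla HEK 293T cells (beta-lactamase reporter) given compound plus chenodeoxycholic acid (50 uM final), 16 h at 37C. LiveBLAzer B/G FRET substrate added for 2 h at room temperature; fluorescence read.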

[20] = target: Bile acid receptor (Homo sapiens) (UniProt Q96RI1); assay: qHTS assay to identify small molecule agonists of the farnesoid-X-receptor (FXR) signaling pathway (AID 743220; active = well fitted activation curve with a large enough effect in the signal ratio in the repeat runs, not every such curve was filed as active; the % refers to the signal ratio)
Procedure, shortened: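 Beta-lactamase reporter under UAS control in GeneBLAzer FXR HEK 293T cells (5000/well) measured with LiveBLAzer FRET substrate after 2 h at room temperature. Compound exposure lasted 16 h at 37C.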

Measured: Potency

O=C(O)C1=NN(c2ccc(S(=O)(=O)O)cc2)C(=O)C1
not listed: [17] | [18] | [19] | [20]
inactive: all other assays above

CCCCCC(C)=O
not listed: [13] | [19] | [20]
inactive: all other assays above

CC(=O)Nc1ccc(CC(=O)O)cc1
not listed: [12] | [14] | [17] | [18] | [19] | [20]
inactive: all other assays above

COC(=O)CCCCC(=O)OC
inactive: all assays above

O=C1OC(=O)c2c(Cl)c(Cl)c(Cl)c(Cl)c21
not listed: [17] | [18]
inactive: all other assays above

Cc1ncc(CO)c(CO)c1O
inactive: all assays above

OC1CCCCC1
not listed: [19] | [20]
inactive: all other assays above

Cc1ccccc1Cl
inactive: all assays above
